Assay results taken from PubChem BioAssay AID431 (Sanford-Burnham Center for Chemical Genomics, 2006).
The whole screen tested about 63,000 compounds, of which about 1,100 (1.7%) were called active. Many of the other results were omitted from the sample, so actives are more common in it than they were. Measured potencies and affinities stand elsewhere. A number with no mark means an inactive call.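 How the source made its calls: active means compounds whose percent cytotoxicity in the single-dose primary screen, scaled between solvent and toxic-drug controls, exceeds 50; inactive means the rest.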

assay: viability loss of HPDE-C7K cells – cell-based, fluorescence, HTS, primary screen (AID 431); settings: HPDE-C7K KRASV12 cells, Alamar Blue viability, 48 h; at 10 µM; active compounds read high;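 further: 0% = DMSO solvent wells and 100% = doxorubicin-treated wells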

SMILES | cytotoxicity
CCOc1ccccc1OCC(=O)Nc1ccc(S(=O)(=O)N(C)C)cc1 | 3.1%
O=C(C1CC1)N1CCc2cc(Br)cc(S(=O)(=O)NCCCN3CCCC3)c21 | 1.3%
CN(C)CCNc1nc(-c2ccco2)c2c(c1C#N)CC(C)(C)OC2 | -0.3%
CCN(CC)C(=O)CSc1ncnc2c1nnn2-c1ccc(OC)cc1 | -10.4%
COc1cc2c(=O)n(Cc3ccccc3)c(=O)n(CC(=O)C(C)(C)C)c2cc1OC | -1.3%
C=CCn1c(SCC(=O)Nc2cc(C)ccc2C)nnc1-c1cnccn1 | -12.5%
CSCCC(NC(=O)c1ccco1)C(=O)OC(C)C(=O)NC(=O)NC1CCCCC1 (stereo not drawn) | -4.2%
Cn1nc(-c2ccc(N3CCCCC3)c(NC(=O)c3ccco3)c2)c2ccccc2c1=O | 57.8% (active)
FC(F)(F)c1cc(-c2ccco2)nc(NCc2ccccc2)n1 | 8.4%
CCOC(=O)C1C(=O)CC(C)(O)C(C(=O)OCC)C1c1ccco1 (stereo not drawn) | 1.3%
O=C(Nc1ccccc1)c1ccc(S(=O)(=O)NCc2ccco2)cc1 | -6.4%
CCn1c(Cc2ccccc2)nnc1SCC(=O)Nc1nc2ccccc2s1 | 8.8%
CCn1c(SCC(=O)N2CCCC2)nc2c1c(=O)n(C)c(=O)n2C | -12.3%
CC(C)OCCCNC(=O)CN1CCN(Cc2ccccc2Cl)C1=O | -6.4%
c1ccc(-c2noc(CN3CCN(C(c4ccccc4)c4ccccc4)CC3)n2)cc1 | -6.9%
Clc1ccc(-c2nnc(-c3ccc(Br)o3)o2)c(Cl)c1 | 19.1%
CCN(CC)S(=O)(=O)c1ccc(OC(C)C)nc1 | -11.5%
CCOc1cc(N2CCOCC2)c(OCC)cc1NC(=O)CN1CCc2ccccc2C1 | 9.3%
COc1ccc(CCNC(=O)CC2Nc3cc(C)c(C)cc3NC2=O)cc1OC (stereo not drawn) | 0%
CCOc1ccc(-c2n[nH]c(C)c2Oc2ccc(OC)cc2)c(O)c1 | 16%
COc1cc(-c2nc3cnccn3c2Nc2ccccc2)ccc1O | 16.3%

SMILES | cytotoxicity
Cc1ccccc1-c1nnc2s/c(=C\c3ccc(N(C)C)cc3)c(=O)n12 | 3.5%
COC(=O)c1ccccc1NC(=O)CN1CCC(n2nnc3cc(C)ccc32)CC1 | 7.1%
CCOC(=O)N1CCN(c2c(N3CC=C(c4ccccc4)CC3)c(=O)c2=O)CC1 | -2.9%
CCCN(CCC)S(=O)(=O)c1ccc(C(=O)Nc2nnc(-c3cc(OC)cc(OC)c3)o2)cc1 | 52.7% (active)
CCn1c2ccccc2c2cc(NC(=O)c3ccco3)ccc21 | 66.2% (active)
CCNC(=O)N1C(=O)C2(OCCO2)c2ccccc21 | -11.6%
CC1(N2CCCCC2)CC2(O)C(=[N+]1[O-])CCC/C2=N\O (stereo not drawn) | 15.9%
N#Cc1nc(-c2cccs2)oc1NCCc1ccccc1 | 50.3% (active)
Cc1c(Cl)cccc1Nc1ccccc1C(=O)O | 46%
COc1ccc(C2=CC(c3ccc(OC)c(OC)c3)n3nnnc3N2)c(OC)c1 (stereo not drawn) | 4%
COc1ccc(Nc2nc(N3CCCC3)c3ccccc3n2)cc1 | 22.5%
CCOC(=O)CSC(CC)C(=O)Nc1nnc(C(C)C)s1 (stereo not drawn) | 1.3%
O=c1[nH]c2ccccc2n1CCCN1CCN(C(c2ccccc2)c2ccccc2)CC1 | 31.4%
O=S(=O)(Nc1ccc2oc(-c3ccccc3)nc2c1)c1ccccc1 | 15.5%
O=C(C1CCCN(S(=O)(=O)c2ccc(Br)s2)C1)N1CCCCCC1 (stereo not drawn) | -15.2%
CCCC(=O)Nc1ccccc1NC(=O)CN(C)S(=O)(=O)c1ccccc1 | -1.8%
CN(C)c1ccc(NC(=O)CN2CCC(C(=O)c3ccc(F)cc3)CC2)cc1 | 10.1%
COc1ccc(S(=O)(=O)Nc2cccc(Cl)c2)cc1OC | 9.4%
O=S(=O)(c1ccccc1)c1nc(-c2ccco2)oc1NCc1cccnc1 | 14.5%
CCC(C)NC(=O)c1c(N)n(/N=C/c2cccnc2)c2nc3ccccc3nc12 (stereo not drawn) | 51.8% (active)
CCn1c(SCC(=O)Nc2nc3ccccc3s2)nnc1-c1ccc(OC)cc1 | 78.6% (active)

SMILES | cytotoxicity
Cc1cc(Cl)ccc1OCCCC(N)=O | -7%
COc1cc(Cl)c(C)cc1NC(=O)CSc1nnc(-c2ccccn2)n1Cc1ccco1 | -4.6%
COc1ccc(-c2c(C)oc3c(CN4CCN(C)CC4)c(O)ccc3c2=O)cc1 | -6.1%
O=c1oc(-c2cccs2)nc2sc3c(c12)CCCCC3 | 43.5%
CNS(=O)(=O)c1ccc(Oc2ccc(S(=O)(=O)NC)cc2)cc1 | 9.9%
COc1ccc(CCNc2nc(-c3sc(N)nc3C)cs2)cc1OC | 16.4%
COc1ccc(N2CCN(C(=O)c3cn(C)c(=O)c4c3c3ccccc3n4C)CC2)cc1 | 10.6%
Cc1ccc2oc(=O)c3cc(C(=O)N4CCN(C(=O)c5ccco5)CC4)sc3c2c1 | 11%
COc1ccc(OC)c(Nc2cc(C)nc3ccccc23)c1 | 1.1%
CCOc1ccc(-c2[nH]ncc2Oc2cccc(OC)c2)c(O)c1 | 58.3% (active)
CCN(CC)c1ccc2cc(-c3nc4ccccc4n3C)c(=O)oc2c1 | 53.3% (active)
COC(=O)c1sccc1NC(=O)c1ccc(OC)cc1 | 13.2%
COc1cccc(-n2ccnc2SCC(=O)Nc2nccs2)c1 | -7.9%
COc1cccc(C2=CC(c3cccc(OC)c3OC)n3nnnc3N2)c1 (stereo not drawn) | 58.1% (active)
CC(C)C(c1nnnn1C1CCCC1)N1CCc2ccccc21 (stereo not drawn) | -8.4%
Cc1cccc(-n2c(Cc3cc(=O)[nH]c(=O)[nH]3)nnc2SCC(=O)NCc2ccco2)c1 | -4.5%
CCCn1nc(NC(=O)c2cccs2)c2cc3cc(OC)ccc3nc21 | -25.3%
COc1cccc(-c2nnc(NC(=O)c3ccc(S(=O)(=O)N4CC(C)OC(C)C4)cc3)o2)c1 (stereo not drawn) | -4.2%
COC(=O)CCC(=O)Nc1sc2c(c1C#N)CCCC2 | -6.7%
COc1ccc(C(=O)c2ccc(OC)c(N)c2)cc1N | 66.7% (active)
CCCSc1nnc(NC(=O)c2sc3nc(-c4cccs4)ccc3c2N)s1 | 22.7%
